From the supplement of paper PMC9023506
Where a name gives a salt, the structure may show the parent alone.

System: Danio rerio larvae (5 dpf)
Test: optomotor response to green moving lines, difference vs DMSO (percentage points (treated minus DMSO)); higher = more of the behaviour than the DMSO vehicle control
Conditions: 10 µM; exposure time: 3 h pre-incubation + 3 h imaging
Experimental: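 5-dpf wild-type zebrafish larvae were imaged in 96-well plates. They were treated with 190 Tocris FDA-approved drugs at 10 µM (1 µl/ml DMSO) for 3 h before and 3 h during imaging at 28.5 °C, 48 larvae per drug. Automated image analysis gave % time moving and optomotor responses. Values are drug group mean minus DMSO vehicle mean (n=844), in percentage points, for 10 behaviours.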

| Structure (SMILES) | optomotor response to green moving lines |
| --- | --- |
| CC(C)C[C@H]1C(=O)N2CCC[C@H]2[C@]2(O)O[C@](NC(=O)[C@@H]3C=C4c5cccc6[nH]c(Br)c(c56)C[C@H]4N(C)C3)(C(C)C)C(=O)N12 [Bromocriptine mesylate] | -20.3 |
| COc1cc2c(cc1OC)C1CC(=O)C(CC(C)C)CN1CC2 (stereo unspecified) [Tetrabenazine] | -9.74 |
| CC(O)(CS(=O)(=O)c1ccc(F)cc1)C(=O)Nc1ccc(C#N)c(C(F)(F)F)c1 (stereo unspecified) [Bicalutamide] | 1.12 |
| C=C1C[C@@H]2[C@H](CC[C@]3(C)C(=O)CC[C@@H]23)[C@@]2(C)C=CC(=O)C=C12 [Exemestane] | 9.98 |
| N[C@@H]1C[C@H]1c1ccccc1 [Tranylcypromine hydrochloride] | 0.888 |
| CN1C[C@H](C(=O)N[C@]2(C)O[C@@]3(O)[C@@H]4CCCN4C(=O)[C@H](Cc4ccccc4)N3C2=O)C[C@@H]2c3cccc4[nH]cc(c34)C[C@H]21 [Dihydroergotamine mesylate] | 16.2 |
| O=c1[nH]c2ccccc2n1C1CCN(CCCC(c2ccc(F)cc2)c2ccc(F)cc2)CC1 [Pimozide] | -16.3 |
| CC[C@@H](C(N)=O)N1CCCC1=O [Levetiracetam] | 4.63 |
| CCN(C)C(=O)Oc1cccc([C@H](C)N(C)C)c1 [Rivastigmine tartrate] | -8.15 |
| C=CCN1C[C@H](C(=O)N(CCCN(C)C)C(=O)NCC)C[C@@H]2c3cccc4[nH]cc(c34)C[C@H]21 [Cabergoline] | -10.2 |
| COc1ccc(C(CN(C)C)C2(O)CCCCC2)cc1 (stereo unspecified) [Venlafaxine hydrochloride] | 1.84 |
